Assay results published in the supplement of paper PMC6331611.
± gives the standard deviation of the averaged measurements. Whole data set: some 1,600 compounds, median “normalized intracellular growth (luminescence, IQM-normalized) in RAW264.7 macrophages” near 1, cut for the lowest 2% near 0.43. This is one part of a sample in which the lowest values are shown more often than they occur.

Tested on: Salmonella enterica serovar Typhimurium SL1344
Experiment: normalized intracellular growth (luminescence, IQM-normalized) in RAW264.7 macrophages (fraction of plate interquartile mean); higher = more bacterial growth (less inhibition)
Settings: 10 µM

Row | SMILES | normalized intracellular growth (time point: T3 (3 h)) | normalized intracellular growth (time point: Tfinal (~6 h))
1 | O.O.O=C([O-])CN(CCN(CC(=O)[O-])CC(=O)O)CC(=O)O.[Na+].[Na+] | 0.978 ± 0.021 | 1.02 ± 0.013
2 | FC(F)(F)C(Cl)Br (stereo not drawn) | 1 ± 0.049 | 1.08 ± 0.18
3 | C[C@@H]1O[C@@H](OC[C@H]2O[C@@H](Oc3c(-c4ccc(OCCO)c(OCCO)c4)oc4cc(OCCO)cc(O)c4c3=O)[C@H](O)[C@@H](O)[C@@H]2O)[C@H](O)[C@H](O)[C@H]1O | 0.951 ± 0.034 | 0.746 ± 0.24
4 | COc1cc([C@@H]2c3cc4c(cc3[C@@H](O[C@@H]3O[C@@H]5CO[C@@H](c6cccs6)O[C@H]5[C@H](O)[C@H]3O)[C@H]3COC(=O)[C@H]23)OCO4)cc(OC)c1O | 1.1 ± 0.049 | 1.016 ± 0.0097
5 | N[C@H]1C(O)O[C@H](CO)[C@@H](O)[C@@H]1O (stereo partly drawn) | 0.967 ± 0.045 | 0.999 ± 0.058
6 | CN(C)[C@@H]1C(O)=C(C(N)=O)C(=O)[C@@]2(O)C(O)=C3C(=O)c4c(O)ccc(Cl)c4[C@@](C)(O)[C@H]3C[C@@H]12 | 0.846 ± 0.031 | 0.23 ± 0.02
7 | OC[C@H]1O[C@@H](O[C@H]2[C@H](O)[C@@H](O)C(O)O[C@@H]2CO)[C@H](O)[C@@H](O)[C@H]1O (stereo partly drawn) | 1.05 ± 0.022 | 1.04 ± 0.026
8 | C[C@H]1c2cccc(O)c2C(=O)C2=C(O)[C@]3(O)C(=O)C(C(N)=O)=C(O)[C@@H](N(C)C)[C@@H]3[C@@H](O)[C@@H]21 | 0.73 ± 0.065 | 0.173 ± 0.025
9 | CCOc1ccc(Cc2nccc3cc(OCC)c(OCC)cc23)cc1OCC | 0.925 ± 0.09 | 0.43 ± 0.11
10 | FC(F)(F)COCC(F)(F)F | 0.946 ± 0.09 | 0.9 ± 0.27
11 | Cc1cc(-c2ccc(/N=N/c3ccc4c(S(=O)(=O)O)cc(S(=O)(=O)O)c(N)c4c3O)c(C)c2)ccc1/N=N/c1ccc2c(S(=O)(=O)O)cc(S(=O)(=O)O)c(N)c2c1O | 1.06 ± 0.038 | 1.36 ± 0.084
12 | CCCc1nc(C(C)(C)O)c(C(=O)OCc2oc(=O)oc2C)n1Cc1ccc(-c2ccccc2-c2nnn[nH]2)cc1 | 1 ± 0.026 | 0.855 ± 0.39
13 | CC1COc2c(N3CCN(C)CC3)c(F)cc3c(=O)c(C(=O)O)cn1c23 (stereo not drawn) | 0.856 ± 0.034 | 0.134 ± 0.0023
14 | C1CNCCN1 | 0.991 ± 0.091 | 0.655 ± 0.077
15 | CC(=O)N[C@@H](CCC(N)=O)C(=O)O | 0.959 ± 0.023 | 0.942 ± 0.11
16 | Nc1nc(F)nc2c1ncn2[C@@H]1O[C@H](COP(=O)(O)O)[C@@H](O)[C@@H]1O | 0.982 ± 0.061 | 1.16 ± 0.13
17 | CCOc1nc2cccc(C(=O)O)c2n1Cc1ccc(-c2ccccc2-c2nnn[nH]2)cc1 | 0.992 ± 0.057 | 1.04 ± 0.034
18 | CCCCC(CC)CN=C(N)N=C(N)NCCCCCCNC(N)=NC(N)=NCC(CC)CCCC (stereo not drawn) | 0.994 ± 0.063 | 1.1 ± 0.035
19 | O=C(O)CN(CCN(CC(=O)O)CC(=O)O)CC(=O)O.[Na+].[Na+].[Na+] | 1.03 ± 0.021 | 1.54 ± 0.093
20 | C=NC(C(=O)NC1C(=O)N2C1SC(C)(C)C2C(=O)O)c1ccccc1 (stereo not drawn) | 0.959 ± 0.021 | 1.04 ± 0.011
21 | OCc1ccccn1 | 1.02 ± 0.06 | 0.892 ± 0.1
22 | NCC(O)CC(=O)O (stereo not drawn) | 0.966 ± 0.067 | 1.03 ± 0.12
23 | O=C(O)CN1C(=O)c2cccc3cccc(c23)C1=O | 0.914 ± 0.099 | 1.05 ± 0.096
24 | CN(C)CCc1c[nH]c2ccc(CS(=O)(=O)N3CCCC3)cc12 | 0.989 ± 0.027 | 1.14 ± 0.15
25 | C[C@@H]1CN(c2c(F)c(F)c3c(=O)c(C(=O)O)cn(C4CC4)c3c2F)C[C@H](C)N1 | 0.986 ± 0.025 | 0.0257 ± 0.0074
26 | CC(=O)OCC(=O)[C@@]1(O)[C@H](OC(C)=O)C[C@H]2[C@@H]3CCC4=CC(=O)C=C[C@]4(C)[C@@]3(F)[C@@H](O)C[C@@]21C | 0.823 ± 0.07 | 1.2 ± 0.034
27 | Nc1ccc(S(N)(=O)=O)cc1 | 0.9673 ± 0.006 | 1.07 ± 0.1
28 | CCCCCCc1ccc(O)cc1O.Nc1c2ccccc2nc2ccccc12 | 0.891 ± 0.014 | 1.07 ± 0.012
29 | Cc1ncc([N+](=O)[O-])n1C | 0.936 ± 0.053 | 0.98 ± 0.1
